Reference: PubChem BioAssay (NCI)
About 83,000 compounds went through this panel and 20% of them were active in at least one assay; those are over-represented in the sample as a whole.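 Each cell line was grown in a 96-well plate and treated with one concentration of compound for 48 hours. Values below 10 were considered active.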 Calls of active or inactive are those of the source.

Assays:
Assay in all cases: NCI-60 one-dose screen, 48 h (100 = growth as untreated, 0 = no growth, -100 = all killed)
NCI-H23 lung = conditions: 10 µM unless noted
NCI-H226 lung = conditions: 10 µM unless noted
NCI-H322M lung = conditions: 10 µM unless noted
NCI-H460 lung = conditions: 10 µM unless noted
NCI-H522 lung = conditions: 10 µM
A549/ATCC NSCLC = conditions: 10 µM unless noted
786-0 renal = conditions: 10 µM unless noted
COLO 205 colon = conditions: 10 µM unless noted
DU-145 prostate = conditions: 10 µM unless noted
K-562 leukemia = conditions: 10 µM unless noted
MDA-MB-231 breast = conditions: 10 µM unless noted
RXF 393 renal = conditions: 10 µM unless noted
SF-268 CNS = conditions: 10 µM unless noted
SF-295 CNS = conditions: 10 µM unless noted
SF-539 CNS = conditions: 10 µM unless noted
UACC-257 melanoma = conditions: 10 µM unless noted
M14 melanoma = conditions: 10 µM unless noted
MALME-3M melanoma = conditions: 10 µM unless noted

Measured: growth

NNC(=S)N1N=C(c2cc3ccccc3o2)CC1c1c[nH]c2ccccc12 (configuration not stated)
inactive: NCI-H23 lung 56.4% | NCI-H226 lung 69.7% | NCI-H322M lung 39.6% | NCI-H460 lung 24.7% | NCI-H522 lung 42.6% | A549/ATCC NSCLC 48.4% | 786-0 renal 22% | COLO 205 colon 52.2% | DU-145 prostate 50.9% | MDA-MB-231 breast 41.6% | RXF 393 renal 77.7% | SF-268 CNS 29.6% | SF-295 CNS 38.9% | SF-539 CNS 57.9% | UACC-257 melanoma 64.2% | M14 melanoma 52.1%
active: K-562 leukemia 9.64%

CC(C)C(=O)c1ccc(Cl)s1
inactive: NCI-H23 lung 103% | NCI-H226 lung 93.2% | NCI-H322M lung 91.5% | NCI-H460 lung 105% | 786-0 renal 102% | COLO 205 colon 109% | DU-145 prostate 106% | K-562 leukemia 91.5% | MALME-3M melanoma 82.8% | MDA-MB-231 breast 105% | RXF 393 renal 105% | SF-268 CNS 102% | SF-295 CNS 99.3% | SF-539 CNS 107% | M14 melanoma 101%

CNc1ccc(Nc2ccc(S(=O)(=O)O)cc2)c2c1C(=O)c1ccccc1C2=O
inactive: NCI-H23 lung 106% | NCI-H226 lung 96.6% | NCI-H322M lung 112% | NCI-H460 lung 108% | A549/ATCC NSCLC 92% | 786-0 renal 103% | COLO 205 colon 118% | DU-145 prostate 112% | K-562 leukemia 101% | MALME-3M melanoma 110% | MDA-MB-231 breast 111% | RXF 393 renal 104% | SF-268 CNS 114% | SF-539 CNS 101% | UACC-257 melanoma 107% | M14 melanoma 112%

CC(Br)c1nc2ccccc2cc1C(N)=O (configuration not stated)
inactive: NCI-H23 lung 107% | NCI-H226 lung 106% | NCI-H322M lung 99.9% | NCI-H460 lung 102% | A549/ATCC NSCLC 97% | 786-0 renal 103% | COLO 205 colon 110% | DU-145 prostate 102% | K-562 leukemia 90.9% | MALME-3M melanoma 101% | MDA-MB-231 breast 118% | RXF 393 renal 109% | SF-268 CNS 104% | SF-539 CNS 103% | UACC-257 melanoma 119% | M14 melanoma 109%

CCn1cnc(C[C@H](NC(=O)[C@@H](NC(=O)Nc2cc(C(F)(F)F)cc(C(F)(F)F)c2)C(C)(C)C)C(=O)OC)c1
active: NCI-H23 lung -84.2% [100 µM] | NCI-H226 lung -49.5% [100 µM] | NCI-H322M lung -96.3% [100 µM] | NCI-H460 lung -57.2% [100 µM] | A549/ATCC NSCLC -80.1% [100 µM] | 786-0 renal -83.9% [100 µM] | COLO 205 colon -80% [100 µM] | DU-145 prostate -95.1% [100 µM] | K-562 leukemia -47% [100 µM] | MALME-3M melanoma -82.5% [100 µM] | MDA-MB-231 breast -93.6% [100 µM] | RXF 393 renal -83.7% [100 µM] | SF-268 CNS -89.2% [100 µM] | SF-295 CNS -88.6% [100 µM] | SF-539 CNS -93.4% [100 µM] | UACC-257 melanoma -96.2% [100 µM] | M14 melanoma -90.8% [100 µM]

NCCCOc1cc2ccccc2cc1C(=O)Nc1ccc(Cl)cc1OC(=O)c1cc2ccccc2cc1OCCCN
active: NCI-H23 lung -72.2% | NCI-H226 lung -57.6% | NCI-H322M lung -69.3% | NCI-H460 lung -89.7% | A549/ATCC NSCLC -94.3% | 786-0 renal -86.2% | COLO 205 colon -90.8% | DU-145 prostate -97% | K-562 leukemia -37.5% | MALME-3M melanoma -70.7% | RXF 393 renal -86.4% | SF-268 CNS -80.5% | SF-295 CNS -76.2% | SF-539 CNS -89.6% | M14 melanoma -86.7%

COc1cc2ncnc(-n3ncc4cc(NC(=O)Nc5ccc(Cl)c(C)c5)ccc43)c2cc1OC
inactive: NCI-H23 lung 95.5% | NCI-H226 lung 85.9% | NCI-H322M lung 88.7% | NCI-H460 lung 102% | NCI-H522 lung 86.9% | A549/ATCC NSCLC 99.9% | 786-0 renal 77.5% | DU-145 prostate 101% | K-562 leukemia 90.5% | MALME-3M melanoma 82.8% | MDA-MB-231 breast 98.9% | RXF 393 renal 99.4% | SF-268 CNS 102% | SF-295 CNS 96.9% | SF-539 CNS 59.7% | UACC-257 melanoma 102% | M14 melanoma 79.3%

CCOC(=O)c1c(C)oc2ncnc(Nc3ccc(NC(=O)Nc4cccc(Cl)c4)cc3)c12
inactive: NCI-H23 lung 64.1% | NCI-H226 lung 54.8% | NCI-H322M lung 83.6% | NCI-H460 lung 67.2% | NCI-H522 lung 57.2% | A549/ATCC NSCLC 32.3% | 786-0 renal 79.1% | DU-145 prostate 70.8% | K-562 leukemia 67.7% | MALME-3M melanoma 81.4% | RXF 393 renal 63.6% | SF-268 CNS 86.4% | SF-295 CNS 79.6% | SF-539 CNS 16.6% | UACC-257 melanoma 84% | M14 melanoma 48.6%
active: MDA-MB-231 breast -18.7%

Cc1cc2cn3c4ccc(O)cc4nc(N)c3c2cc1C
active: NCI-H322M lung 7.56% | NCI-H460 lung -36.1% | A549/ATCC NSCLC 8.84% | COLO 205 colon -56.4% | DU-145 prostate 4.25% | K-562 leukemia -14.9% | SF-295 CNS 1.42% | M14 melanoma 4.96%
inactive: NCI-H23 lung 26.8% | NCI-H226 lung 45.9% | 786-0 renal 13.5% | MALME-3M melanoma 39.6% | MDA-MB-231 breast 27.3% | RXF 393 renal 41.1% | SF-268 CNS 12.9% | SF-539 CNS 11.4% | UACC-257 melanoma 53.1%
